Reference: PubChem BioAssay AID1445 (SRMLSC, 2008)
The whole screen tested about 220,000 compounds, of which about 910 (0.41%) were called active. What follows is part of a selection rich in actives, with near analogues and random picks from the rest. Results with a measured potency or affinity are listed apart. A number with no mark means an inactive call.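 How the source made its calls: active means primary inhibition above the hit cutoff, then over 50% inhibition at one or more dose response concentrations (cut at about 23% in these data, passing the limit was not always enough); inconclusive means conflicting primary data, or primary hits not chosen for dose response; inactive means low primary inhibition, or under 50% at every dose.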

Each compound was assayed against Aminopeptidase N (Plasmodium falciparum (isolate 3D7)) (UniProt O96935) (assay: malaria alanyl aminopeptidase activity blockers – biochemical, fluorogenic H-Leu-NHMec substrate, 1536-well (AID 1445;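 further: plate controls were DMSO full reaction for no effect and no enzyme background for full effect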)). Conditions: recombinant M1AAP, H-Leu-NHMec fluorogenic kinetic assay; at 30 µM, stronger effect = higher value unless noted.
Chain of Aminopeptidase N (Plasmodium falciparum (isolate 3D7)) (O96935 whole entry, looked up): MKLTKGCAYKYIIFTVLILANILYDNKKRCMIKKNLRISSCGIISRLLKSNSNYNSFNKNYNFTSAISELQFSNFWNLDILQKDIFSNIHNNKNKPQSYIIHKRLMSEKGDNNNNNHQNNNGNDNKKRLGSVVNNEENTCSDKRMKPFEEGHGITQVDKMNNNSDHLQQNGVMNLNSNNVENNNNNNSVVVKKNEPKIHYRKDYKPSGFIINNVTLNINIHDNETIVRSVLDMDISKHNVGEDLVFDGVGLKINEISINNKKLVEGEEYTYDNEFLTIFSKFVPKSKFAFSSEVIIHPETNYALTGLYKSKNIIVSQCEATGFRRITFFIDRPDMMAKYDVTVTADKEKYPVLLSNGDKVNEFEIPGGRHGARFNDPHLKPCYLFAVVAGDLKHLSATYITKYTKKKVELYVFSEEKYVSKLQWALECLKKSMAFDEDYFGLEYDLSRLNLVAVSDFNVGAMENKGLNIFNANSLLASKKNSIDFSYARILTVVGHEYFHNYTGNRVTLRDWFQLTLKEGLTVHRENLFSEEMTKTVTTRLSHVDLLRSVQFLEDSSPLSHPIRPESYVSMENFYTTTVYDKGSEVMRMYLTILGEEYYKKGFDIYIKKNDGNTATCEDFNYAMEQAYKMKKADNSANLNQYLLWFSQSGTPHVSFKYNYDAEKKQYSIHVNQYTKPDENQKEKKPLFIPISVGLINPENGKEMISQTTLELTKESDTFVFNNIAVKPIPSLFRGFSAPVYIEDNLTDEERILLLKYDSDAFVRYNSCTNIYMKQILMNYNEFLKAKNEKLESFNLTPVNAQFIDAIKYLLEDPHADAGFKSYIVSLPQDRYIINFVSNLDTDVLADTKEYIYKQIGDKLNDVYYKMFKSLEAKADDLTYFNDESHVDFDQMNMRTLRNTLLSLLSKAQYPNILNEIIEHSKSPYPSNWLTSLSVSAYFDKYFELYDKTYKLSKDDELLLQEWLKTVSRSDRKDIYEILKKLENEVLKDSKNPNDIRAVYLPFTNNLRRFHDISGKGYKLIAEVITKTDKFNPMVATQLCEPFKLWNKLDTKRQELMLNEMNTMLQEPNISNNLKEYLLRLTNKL

Compound	inhibition
COc1cccc(-n2c(SCC(=O)NCc3ccco3)nnc2-c2c[nH]c3ccccc23)c1	16.4%
COC(=O)Cc1cc(=O)oc2cc(OC)ccc12	1.65%
CCNS(=O)(=O)c1ccc(CCC(=O)Nc2ccccc2)cc1	3.88%
O=C(CSCc1ccccc1)N1CCN(c2cccc(C(F)(F)F)c2)CC1	6.51%
Cc1cc(C)c2c(-n3cccc3)c(C(=O)NNS(=O)(=O)c3ccc(F)cc3)sc2n1	-2.28%
O=C(O)c1ccc(-c2nc(-c3ccccc3)c(-c3ccccc3)[nH]2)cc1	23.1%
CC(=O)c1cc(CN2C(=O)CCC2=O)cs1	-1.15%
Cc1c(O)c(CN2CCCCC2)cc2c1oc(=O)c1ccccc12	1.46%
Cc1ccc2c(CN3C(=O)NC4(CCCCC4)C3=O)cc(=O)oc2c1C	8.97%
O=C1c2oc3ccccc3c(=O)c2C(c2cccc(O)c2)N1CCCN1CCOCC1 (stereo not given)	26.8% (active)
O=c1cc(-c2ccccc2Cl)oc2c(NS(=O)(=O)c3ccccc3OC(F)(F)F)ccc(O)c12	3.26%
COc1ccc(NC(=O)Nc2ccccc2)cc1S(=O)(=O)N1CCCCC1	-0.57%
CCOc1cc(/C=C(/C#N)c2ccc(F)cc2)ccc1OCc1ccc(C(=O)O)o1	17.8%
COC(=O)/C(N=Nc1cccc(C(F)(F)F)c1)=C(\C)O	8.29%
Cc1cc(C(=O)COC(=O)c2ccc(N)c([N+](=O)[O-])c2)c(C)n1-c1ccc2c(c1)OCO2	4.88%
Cn1cc(/C=C2\SC(=S)N(NC(=O)c3ccccc3)C2=O)c2ccccc21	3.01%
Cn1c(Cn2nnc(-c3ccccc3)n2)nnc1SCc1ccccc1Cl	0.85%
Cc1nn2c(N3CCOCC3)c3c(nc2c1-c1ccccc1)CCCC3	4.17%
Cc1nn2c(=O)c(NC(=O)c3ccc(F)cc3)cnc2s1	6.66%
Cc1cc(N2CCN(c3ccccn3)CC2)n2c(nc3ccccc32)c1C#N	-0.82%
Cc1ccc(S(=O)(=O)NC2=NCCC2)cc1	-0.29%
O=S(=O)(Nc1ccc(O)c(Sc2nc3ccccc3s2)c1)c1ccc(Cl)cc1	0.11%
COc1ccccc1-c1c(NC(=O)c2ccco2)n(C)c2ccccc2c1=O	5.76%
Cc1ccc2nc(-c3ccc(NC(=O)CSCC(=O)O)cc3)sc2c1	7.29%
CCCCCCOc1ccc(C(CC(=O)O)C(N)=O)cc1 (stereo not given)	-7.78%

Compound	inhibition
O=C(O)CCCN1C(=O)/C(=C/C=C/c2ccco2)SC1=S	7.29%
CC1CCCCN1Cc1c(O)ccc2c(=O)c(-c3nc4ccccc4s3)c(N)oc12 (stereo not given)	17.1%
c1ccn2c(SCc3ccc4c(c3)OCO4)nnc2c1	3.07%
O=[N+]([O-])c1ccc(Cl)cc1N1CCCCC1	4.92%
CCCn1c(OC)nc2c1c(=O)n(C)c(=O)n2C	1.88%
C/C(=N/OCO/N=C(\C)c1ccccc1F)c1ccccc1F	1.08%
COc1ccc(-c2cc(=Nc3c(C)n(C)n(-c4ccccc4)c3=O)c3ccccc3o2)cc1	10.6%
O=C(COc1cc(F)ccc1[N+](=O)[O-])Nc1ccc(N2CCOCC2)cc1	1.97%
O=C(O)c1c2c(nc3ccc(S(=O)(=O)N4CCC(C(=O)N5CCCCC5)CC4)cc13)CCCC2	4.87%
S=C(c1ccc(Br)cc1)N1CCN(Cc2ccccc2)CC1	12.5%
CCOC(=O)c1csc(NC(=O)c2ccc(OC)c(OC)c2)n1	1.77%
CCOC(=O)c1[nH]cnc1C(=O)Nc1ccc(C)cc1	2.53%
O=C(c1cccs1)c1ccc(-c2cccs2)s1	15.2%
Oc1ccccc1N=Nc1nc(-c2ccccc2)c(-c2ccccc2)[nH]1	-7.75%
COc1ccc(-c2nn(-c3ccccc3)cc2/C=C/C(=O)N2CCN(c3ccccn3)CC2)cc1	1.49%
O=S(=O)(Nc1cccnc1)c1cccc(Cl)c1	-0.41%
O=C(/C=C/c1cccs1)NC(=S)Nc1ccccc1	22%
CCc1cc(=O)oc2cc(C)c(CN3CCCCC3)c(O)c12	13.8%
O=Cc1c(OCc2ccccc2)ccc2ccccc12	16.3%
CCCCc1cc(=O)oc2cc(OCc3nn[nH]n3)c(Cl)cc12	6.21%
CCCn1nnc(NC(=S)NC(=O)C(C)(C)C)n1	7.37%
COc1ccc(-c2nc(CSCC(=O)N3CCN(C)CC3)c(C)o2)cc1OC	1.38%
O=C(Cn1cncn1)N/N=C/c1ccncc1	-2.16%
CCOC(=O)c1cc(C)sc1/N=C/C1C(=O)CC(C)(C)CC1=O	1.61%
COc1ccc(-n2c(C)cc(/C=C(\C#N)C(=O)NCc3ccco3)c2C)cc1	9.23%

Compound	inhibition
COc1ccc(-c2[nH]ncc2/C=C(/C#N)C(=O)NC2CCCCC2)cc1	7.83%
Cc1ccc(C(=O)/C=C2/NC(=O)CS2)cc1	17.7%
O=C1c2ccccc2C(=O)N1c1nc2nccc(-c3ccccc3)n2n1	-0.09%
O=C(COc1ccccc1[N+](=O)[O-])Nc1ccc(Br)cc1	-3.79%
COc1ccc(/C=C/C(=O)c2ccccc2)c(OC)c1	10.2%
CC(NC(=S)Nc1ccc(F)cc1)C(c1cccs1)N1CCOCC1 (stereo not given)	1.91%
CC1(C)NC(=O)N(CC(O)COc2cccc(F)c2)C1=O (stereo not given)	7.39%
Cc1cccc(NC(=O)c2ccccc2OCC(=O)c2ccc(F)cc2)c1	3.15%
COc1ccc(N(C)C(=S)Nc2ccc3nc(C)c(C)nc3c2)cc1	0.41%
Cc1ccc(S(=O)(=O)Nc2nc(C)c(C(=O)Nc3ccccc3)s2)cc1	4.37%
COc1ccc(C(=O)NNC(=O)Nc2ccc(C)cc2)cc1	-2.61%
COc1ccc(NC(=O)C2CCCN2C(=O)Nc2cccc(F)c2)cc1 (stereo not given)	6.92%
COC(=O)c1c(NC(NC(=O)c2ccccc2)(C(F)(F)F)C(F)(F)F)sc2c1CCN(C)C2	2.95%
Cc1cccc2cc(C#N)c(SCC#N)nc12	4.01%
Cc1ccc(NC(=S)NC(=O)/C=C/c2ccco2)c(O)c1	10.8%
O=C(NCc1cccs1)C1CCCN1S(=O)(=O)c1ccccc1F (stereo not given)	2.94%
O=C(N/N=C(\Cc1ncc[nH]1)c1ccccc1)c1ccccc1	19.5%
COc1cccc(/C=N/NC(=O)CN2CC(c3ccccc3)CC2=O)c1O (stereo not given)	5.93%
CC(C(=O)NC1C(=O)N2C(C(=O)O)=C(CSc3nnnn3C)CSC12)n1cc(Cl)cn1 (stereo not given)	6.59%
CS(=O)(=O)c1ccc2nc(NC(=O)c3ccc(N4C(=O)CCC4=O)cc3)sc2c1	5.15%
COc1cccc(/C=N\NC(=O)c2sc(N)nc2C)c1OC	24.5% (active)
CC1=CC(C)(C)NC(=S)N1c1ccccc1C	0.18%
COc1ccc(CCNC(=O)[C@@H](NC(=O)c2ccccc2F)C(C)C)cc1OC	0.88%
Cc1cc(SCC(=O)N2CCC(c3noc4ccc(F)cc34)CC2)nc2ccccc12	7.53%
COC(C[C@@H](O)CC(=O)[C@@H](C)OCc1ccccc1)OC	-6.94%

Compound	inhibition
NS(=O)(=O)c1ccc(N2N=C(c3ccccc3)CC2c2ccccc2)cc1 (stereo not given)	19.1%
CC1(C)CC(=O)C(C=NCCN2CCN(C(=O)c3ccc(Br)cc3)CC2)=C(O)C1	2.26%
Cc1cccc(NC(=O)c2c(-c3ccccc3)noc2C)n1	3.16%
Cc1oc(C)c2c(=O)ccc3c(c12)OC(N)=C(C#N)C3c1ccc(F)cc1 (stereo not given)	3.21%
COc1cc(/C=C/C(=O)O)ccc1OS(=O)(=O)c1ccc(C)cc1	0.48%
Cc1[nH]c2ccccc2c1/C=N/NC(=O)CNC(=O)c1cccs1	0.9%
CCOC(=O)C1C(=O)CC(C)(O)C(C(=O)OCC)C1c1ccc(Br)cc1 (stereo not given)	11.1%
O=S(=O)(c1ccccc1)N1CCCC1c1cccs1 (stereo not given)	0.58%
O=C(O)COc1c(-c2ccco2)oc2ccccc2c1=O	9.28%
Cc1ccc(-c2cc(N)n(Cc3ccc(Cl)cc3)n2)cc1	12.9%
Cc1ccc(N2NC(=O)/C(=C/c3ccc(-c4ccc(Cl)c(C(=O)O)c4)o3)C2=O)cc1	5.62%
Cc1ccc(NC(=O)CN2C(=O)c3ccccc3C2=O)nc1	1.04%
Cc1ccc(C(=O)NCC(=O)OCC(=O)c2c(N)n(C)c(=O)n(C)c2=O)s1	5.58%
CCOc1ccc(/C=C2\SC(=S)N(CCC(=O)O)C2=O)cc1	1.74%
O=C(Nc1ccc(O)cc1C(=O)O)c1ccc2c(c1)C(=O)N(Cc1ccco1)C2=O	15.1%
COc1ccccc1NC(=O)c1ccc(-n2cncn2)nc1	18.8%
COc1ccc(CCNC(=O)C2CCN(S(=O)(=O)c3cc(OC)ccc3OC)CC2)cc1	14.3%
O=C(O)CC(NC(=O)C(c1ccccc1)c1ccccc1)c1ccc(F)cc1 (stereo not given)	-1.82%
C=C(C)c1cccc(C(C)(C)NC(=O)Nc2cc(C)ccn2)c1	14.8%
Cc1noc(NS(=O)(=O)c2ccc(NC(=O)CSc3n[nH]c(-c4ccccc4)n3)cc2)c1C	19.9%
Cc1nnc(SCC(=O)Nc2cccc(C(F)(F)F)c2)[nH]c1=O	3.06%
Cc1cccc2cc(CN(Cc3cccs3)S(=O)(=O)c3ccc4c(c3)OCCO4)c(=O)[nH]c12	4.88%
CC1(CC(=O)N/N=C/c2cc([N+](=O)[O-])c(O)cc2O)OCCO1	9.24%
CCCC(=O)N(Cc1cc2cccc(C)c2[nH]c1=O)c1ccccc1OC	0.65%
CC1(C)CC(=O)c2cc(OCC(=O)NCCN3CCCc4ccccc43)ccc2O1	6.69%
